Reference: PubChem BioAssay AID1159580 (chemical genetic matrix, 2015)
“And” between values parts separate entries of the source, which are not always exact repeats. Identical values can stand only once. The whole screen tested about 5,500 compounds, of which about 2,000 (36%) were called active. About 18% were inconclusive and are not listed. Rule as the data show it: active = normalized growth mostly below about 0.91 (no sharp cut-off); inconclusive = no clear call, values can overlap the other calls; inactive = mostly above about 0.92. Some of the results follow.

Experiment: chemical genetic growth profiling, strain panel (AID 1159580);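 also: tested at 20 µM; growth read once vehicle control cultures reached saturation at 30 °C; 1 = growth at the plate median or of vehicle wells; lower values mean less growth of the strain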
Details: S. cerevisiae deletion strains, growth OD

Measured: normalized growth

CC1(C)S[C@@H]2[C@H](NC(=O)[C@@H](N)c3ccc(O)cc3)C(=O)N2[C@H]1C(=O)O
inactive: locus YAL013W, strain DEP1, hits give low values 1.01 | locus YAL021C, strain ccr4, hits give low values 0.97 | locus YAL026C, strain drs2, hits give low values 0.976 | locus YAL030W, strain snc1, hits give low values 0.999 | locus YBL061C, strain skt5, hits give low values 1.01 | locus YBR009C, strain hhf1, hits give low values 0.951 | locus YBR021W, strain FUR4, hits give low values 1 | locus YBR023C, strain chs3, hits give low values 0.996 | locus YBR171W, strain sec66, hits give low values 0.987 | locus YBR229C, strain ROT2, hits give low values 1 | locus YBR231C, strain swc5, hits give low values 1 | locus YBR279W, strain paf1, hits give low values 0.99 | locus YCL011C, strain gbp2, hits give low values 0.988 | locus YCL016C, strain dcc1, hits give low values 0.992 | locus YCL029C, strain bik1, hits give low values 1.01 | locus YCL069W, strain vba3, hits give low values 0.989 | locus YCR088W, strain abp1, hits give low values 0.983 | locus YDL005C, strain med2, hits give low values 0.993 | locus YDL035C, strain GPR1, hits give low values 1.02 | locus YDL040C, strain nat1, hits give low values 0.995 | locus YDL074C, strain BRE1, hits give low values 1.01 | locus YDL101C, strain DUN1, hits give low values 1.01 | locus YDL185W, strain tfp1, hits give low values 0.997 | locus YDL192W, strain arf1, hits give low values 1 | locus YDR001C, strain nth1, hits give low values 0.964 | locus YDR069C, strain doa4, hits give low values 1.01 | locus YDR101C, strain arx1, hits give low values 1 | locus YDR137W, strain rgp1, hits give low values 0.938 | locus YDR159W, strain sac3, hits give low values 0.991 | locus YDR162C, strain NBP2, hits give low values 1.03 | locus YDR195W, strain ref2 0.98 | locus YDR297W, strain sur2, hits give low values 0.998 | locus YDR318W, strain mcm21, hits give low values 0.998 | locus YDR334W, strain swr1, hits give low values 0.982 | locus YDR335W, strain msn5, hits give low values 0.996 | locus YDR388W, hits give low values 1.01 | locus YDR392W, strain spt3, hits give low values 0.936 | locus YDR502C, strain sam2, hits give low values 0.999 | locus YEL003W, strain gim4, hits give low values 0.991 | locus YEL037C, strain rad23, hits give low values 0.983 | locus YEL061C, strain CIN8 (second series), hits give low values 0.988 | locus YEL061C, strain CIN8, hits give low values 1.01 | locus YER015W, strain faa2, hits give low values 0.998 | locus YER016W, strain bim1, hits give low values 0.967 | locus YER110C, hits give low values 1.01 | locus YER111C, strain swi4, hits give low values 0.98 | locus YER155C, strain BEM2 (second series), hits give low values 0.996 | locus YER155C, strain BEM2, hits give low values 1 | locus YER167W, strain BCK2, hits give low values 1.01 | locus YFR010W, strain ubp6, hits give low values 0.987 | locus YGL078C, strain dbp3, hits give low values 1 | locus YGL086W, strain mad1, hits give low values 0.994 | locus YGL167C, strain pmr1, hits give low values 1.01 | locus YGL173C, strain kem1, hits give low values 1.02 | locus YGL227W, strain vid30, hits give low values 1 | locus YGL240W, strain doc1, hits give low values 1.02 | locus YGL248W, strain PDE1, hits give low values 1.02 | locus YGL253W, strain hxk2, hits give low values 0.99 | locus YGR078C, strain PAC10, hits give low values 1 | locus YGR135W, strain pre9, hits give low values 0.986 | locus YGR252W, strain gcn5, hits give low values 0.954 | locus YHR013C, strain ard1, hits give low values 1.03 | locus YHR027C, strain rpn1, hits give low values 0.989 | locus YHR030C, strain SLT2, hits give low values 1.01 and 1.03 | locus YHR079C, strain IRE1 (second series), hits give low values 0.996 | locus YHR079C, strain IRE1, hits give low values 1.06 | locus YHR094C, strain hxt1, hits give low values 1 | locus YHR129C, strain ARP1, hits give low values 1.01 | locus YHR142W, strain chs7, hits give low values 0.982 | locus YHR200W, strain rpn10, hits give low values 0.995 | locus YIL066C, strain RNR3, hits give low values 1.03 | locus YIL073C, strain SPO22, hits give low values 1.04 | locus YIL125W, strain kgd1, hits give low values 1 | locus YIR030C, strain dcg1, hits give low values 1 | locus YJL092W, strain hpr5, hits give low values 0.991 | locus YJL095W, strain BCK1 (second series), hits give low values 0.983 | locus YJL095W, strain BCK1, hits give low values 1.02 and 1.06 | locus YJL115W, strain asf1, hits give low values 0.979 | locus YJL129C, strain trk1, hits give low values 1 | locus YJL134W, strain LCB3, hits give low values 1.01 | locus YJL154C, strain vps35, hits give low values 0.991 | locus YJL164C, strain tpk1, hits give low values 0.995 | locus YJL166W, strain qcr8, hits give low values 1.02 | locus YJL168C, strain set2, hits give low values 0.997 | locus YJL187C, strain SWE1 (second series), hits give low values 1.01 | locus YJL187C, strain SWE1, hits give low values 0.998 | locus YJR043C, strain POL32, hits give low values 1.01 | locus YJR066W, strain TOR1, hits give low values 1.01 | locus YJR075W, strain HOC1, hits give low values 1.02 | locus YKL009W, strain mrt4, hits give low values 1.02 | locus YKL068W, hits give low values 1 | locus YKL085W, strain MDH1 (second series), hits give low values 1.01 | locus YKL085W, strain MDH1, hits give low values 1.01 | locus YKL160W, strain elf1, hits give low values 1.01 | locus YKR001C, strain vps1, hits give low values 0.982 | locus YKR026C, strain gcn3, hits give low values 1.07 | locus YKR091W, strain srl3, hits give low values 1 | locus YLL001W, strain dnm1, hits give low values 1.02 | locus YLL026W, hits give low values 0.992 | locus YLL041C, strain sdh2, hits give low values 0.999 | locus YLR027C, strain aat2, hits give low values 0.993 | locus YLR039C, strain RIC1, hits give low values 1 | locus YLR058C, strain SHM2, hits give low values 1.01 | locus YLR102C, strain apc9, hits give low values 0.997 | locus YLR113W, strain HOG1, hits give low values 1.04 | locus YLR221C, strain rsa3, hits give low values 0.991 | locus YLR258W, strain gsy2, hits give low values 0.991 | locus YLR262C, strain YPT6 (second series), hits give low values 0.975 | locus YLR262C, strain YPT6, hits give low values 1.09 | locus YLR268W, strain sec22, hits give low values 1.01 | locus YLR320W, strain mms22, hits give low values 0.987 | locus YLR330W, strain CHS5, hits give low values 1.01 | locus YLR342W, strain FKS1 (second series), hits give low values 0.974 | locus YLR342W, strain FKS1, hits give low values 1.01 | locus YLR357W, strain rsc2, hits give low values 1.02 | locus YLR370C, strain arc18, hits give low values 0.999 | locus YLR371W, strain rom2, hits give low values 0.991 | locus YLR384C, strain iki3, hits give low values 0.989 | locus YLR418C, strain cdc73, hits give low values 0.994 | locus YML016C, strain PPZ1, hits give low values 1.01 | locus YML032C, strain rad52, hits give low values 1.01 | locus YML120C, strain ndi1, hits give low values 0.997 | locus YML124C, strain tub3, hits give low values 0.985 | locus YMR058W, strain fet3, hits give low values 0.995 | locus YMR078C, strain ctf18, hits give low values 0.994 | locus YMR125W, strain sto1, hits give low values 0.998 | locus YMR129W, hits give low values 0.988 | locus YMR205C, strain PFK2, hits give low values 1 | locus YMR223W, strain ubp8, hits give low values 0.997 | locus YMR231W, strain pep5, hits give low values 1 | locus YMR263W, strain SAP30, hits give low values 1 | locus YMR307W, strain GAS1, hits give low values 0.969 | locus YNL067W, strain RPL9B, hits give low values 1.01 | locus YNL071W, strain lat1, hits give low values 0.984 | locus YNL153C, strain GIM3, hits give low values 1 | locus YNL183C, strain NPR1, hits give low values 1 | locus YNL209W, strain ssb2, hits give low values 0.995 | locus YNL233W, strain BNI4, hits give low values 1.02 | locus YNL248C, strain rpa49, hits give low values 1.03 | locus YNL250W, strain rad50, hits give low values 1 | locus YNL271C, strain bni1, hits give low values 1 | locus YNL298W, strain CLA4, hits give low values 0.984 | locus YNL307C, strain MCK1, hits give low values 1.03 | locus YNL322C, strain KRE1 (second series), hits give low values 1 | locus YNL322C, strain KRE1, hits give low values 1.01 | locus YNR049C, strain mso1, hits give low values 0.985 | locus YNR052C, strain pop2, hits give low values 0.999 | locus YOL012C, strain htz1 1.31 | locus YOL147C, strain pex11, hits give low values 1.01 | locus YOR001W, strain rrp6, hits give low values 0.997 | locus YOR061W, strain CKA2, hits give low values 1.02 | locus YOR069W, strain VPS5, hits give low values 1.01 | locus YOR070C, strain gyp1, hits give low values 0.999 | locus YOR080W, strain dia2, hits give low values 1.01 | locus YOR083W, strain WHI5, hits give low values 1.03 | locus YOR106W, strain vam3, hits give low values 1 | locus YOR136W, strain idh2, hits give low values 0.994 | locus YOR144C, strain elg1, hits give low values 0.991 | locus YOR184W, strain ser1, hits give low values 1.03 | locus YOR231W, strain MKK1, hits give low values 1.05 | locus YOR265W, strain rbl2, hits give low values 0.997 | locus YOR270C, strain vph1, hits give low values 0.962 | locus YOR290C, strain snf2, hits give low values 0.975 | locus YOR316C, strain cot1, hits give low values 0.999 | locus YPL051W, strain arl3, hits give low values 1.01 | locus YPL078C, strain atp4, hits give low values 1.01 | locus YPL106C, strain sse1, hits give low values 0.974 | locus YPL240C, strain hsp82, hits give low values 0.993 | locus YPL241C, strain CIN2, hits give low values 1.01 | locus YPL256C, strain CLN2, hits give low values 1.05 | locus YPR119W, strain clb2, hits give low values 1 | locus YPR141C, strain kar3, hits give low values 1.03 | locus YPR163C, strain tif3, hits give low values 1 | locus YPR167C, strain met16, hits give low values 0.998 | strain wtn01, hits give low values 0.976
